# From PubChem BioAssay
# The source made the active and inactive calls. Unless noted, no stated cut-off is given here; in the data, active means inhibition above about 80%; inactive means the rest.
# Assays:
# [1] = LFS_MB_P medulloblastoma growth inhibition, cell-based, chromothripsis tumors, cisplatin or BGB combos (AID 1671449); conditions: LFS_MB_P medulloblastoma cells;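 further: cells exposed for 96 hours; 0% = vehicle DMSO and 100% = killing by high DMSO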
# [2] = HDN33 neuroblastoma growth inhibition, cell-based, chromothripsis tumors, cisplatin or BGB combos (AID 1671450); conditions: HDN33 neuroblastoma cells, stronger effect = higher value;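 further: cells exposed to compound for four days; 0% = vehicle DMSO and 100% = cell killing by high DMSO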
# [3] = ICB984 medulloblastoma cell growth inhibition, synergistic combos for chromothripsis tumors, cisplatin or BGB combos (AID 1671451; call rule not given here;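 further: cells exposed for 96 hours before readout; 0% = vehicle DMSO and 100% = killing by high DMSO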); conditions: ICB984 medulloblastoma cells, drug combinations, stronger effect = higher value
# [4] = LFS_MB_1R medulloblastoma cell growth inhibition, synergistic combos for chromothripsis tumors, cisplatin or BGB combos (AID 1671452); conditions: LFS_MB_1R medulloblastoma cells, stronger effect = higher value;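 further: cells exposed for 96 hours before readout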
# [5] = HTB85 osteosarcoma cell growth inhibition, synergistic combos for chromothripsis tumors, BGB or cisplatin IC20 combos (AID 1671453); conditions: HTB85 osteosarcoma cells, drug combinations, stronger effect = higher value;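 further: cells exposed for 96 hours before readout; 0% = vehicle DMSO and 100% = high DMSO killing control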
# [6] = CRL2098 osteosarcoma cell growth inhibition, synergistic combos for chromothripsis tumors, BGB or cisplatin IC20 combos (AID 1671454); conditions: CRL2098 osteosarcoma cells, drug combinations, stronger effect = higher value;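 further: cells exposed for 96 h before readout; 0% = vehicle DMSO and 100% = killing by high DMSO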
# [7] = HD-MB03 medulloblastoma cell growth inhibition, synergistic combos for chromothripsis tumors, BGB or cisplatin IC20 combos (AID 1671455; in the data active means inhibition above about 83%;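 further: 0% = vehicle DMSO and 100% = high DMSO as cytotoxic control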); conditions: HD-MB03 medulloblastoma cells, stronger effect = higher value
# [8] = UWB1.289 ovarian carcinoma cell growth inhibition, synergistic combos for chromothripsis tumors, BGB or cisplatin combos (AID 1671456); conditions: UWB1.289 ovarian carcinoma cells, stronger effect = higher value;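 further: cells exposed to compound for four days; 0% = vehicle DMSO and 100% = killing by high DMSO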
# [9] = LFS_MB_2R medulloblastoma cell growth inhibition, synergistic combos for chromothripsis tumors, cisplatin combos (AID 1671457); conditions: LFS_MB_2R medulloblastoma cells, stronger effect = higher value;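 further: cells exposed to compound for four days before readout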
# [10] = MDA-MB-436 breast carcinoma cell growth inhibition, synergistic combos for chromothripsis tumors, BGB or cisplatin combos (AID 1671458; call rule not given here;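 further: cells exposed for 96 hours; 0% = vehicle DMSO and 100% = killing by high DMSO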); conditions: MDA-MB-436 breast carcinoma growth inhibition, drug combinations, stronger effect = higher value
# [11] = UWB1.289_BRCA1 ovarian cancer growth, cell-based, BGB or cisplatin combinations (AID 1671459); conditions: UWB1.289 BRCA1 ovarian carcinoma, drug combinations, stronger effect = higher value
# [12] = human astrocyte viability loss, single and combined drugs, cytotoxicity control for chromothriptic childhood tumor combination screen, cell-based, BGB or cisplatin IC20 combos (AID 1671460); conditions: Human astrocytes, drug combinations, stronger effect = higher value;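 further: cells exposed to compounds for 96 hours before viability readout; 0% = vehicle and 100% = killing control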
# [13] = growth inhibition of BT084 medulloblastoma cells, cell-based, ICGC_MB145, cisplatin and BGB IC40 combos (AID 1671461); conditions: drug combinations, stronger effect = higher value;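 further: cells exposed to drugs for 96 hours; 0% = vehicle DMSO and 100% = high DMSO full killing control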
# [14] = growth inhibition of RCMB18 medulloblastoma cells, cell-based, cisplatin and BGB IC40 combos (AID 1671462); conditions: stronger effect = higher value;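 further: cells exposed to compound for four days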
# [15] = growth inhibition of CRL1545 osteosarcoma cells, cell-based, cisplatin and BGB IC20 combos (AID 1671464); conditions: stronger effect = higher value;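 further: cells exposed to compound for 96 hours before readout; 0% = vehicle DMSO and 100% = high DMSO killing control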
# [16] = measured here: combination with BGB IC40, at 0.05 µM
# [17] = measured here: with BGB IC20 combination, at 0.5 µM
# [18] = measured here: with cisplatin IC20 combination, at 0.5 µM
# [19] = measured here: combination with cisplatin, at 0.5 µM
# [20] = measured here: combination with cisplatin, at 5 µM
smiles,measurement,setting,value
CC(C)C(=O)SCCCCCCC(=O)Nc1nc(-c2ccccc2)cs1,inhibition,"[1]; at 0.5 µM, stronger effect = higher value",-25.8% (inactive)
same,inhibition,"[1]; measured here: combination with BGB IC20, at 0.005 µM",-14.6%
same,inhibition,"[1]; measured here: combination with BGB IC40, at 0.005 µM",-57.5%
same,inhibition,[1]; [16],-33.9%
same,inhibition,"[1]; measured here: combination with cisplatin, at 0.5 µM, stronger effect = higher value",-38.9%
same,inhibition,"[1]; measured here: combination with cisplatin, at 5 µM, stronger effect = higher value",85.2%
same,inhibition,"[2]; BGB combo, at 5 µM",48.9%
same,inhibition,[2]; at 0.5 µM,6.91% (inactive)
same,inhibition,"[2]; cisplatin combo, at 5 µM",45.1%
same,inhibition,[2]; [17],1.56%
same,inhibition,[2]; [18],14.6%
same,inhibition,"[2]; single agent, at 5 µM",57.6%
same,inhibition,"[3]; BGB IC20 combo, at 0.005 µM",16.1%
same,inhibition,"[3]; BGB IC40 combo, at 0.005 µM",-25.2%
same,inhibition,"[3]; BGB IC40 combo, at 0.05 µM",31.3%
same,inhibition,[3]; at 0.5 µM,-31.1% (inactive)
same,inhibition,"[3]; cisplatin combo, at 0.05 µM",28%
same,inhibition,"[3]; cisplatin combo, at 0.5 µM",-33.4%
same,inhibition,"[3]; cisplatin combo, at 5 µM",-7.7%
same,inhibition,"[3]; measured here: 5 uM single agent, at 5 µM",4.47%
same,inhibition,[4]; at 0.5 µM,-22% (inactive)
same,inhibition,[4]; [16],-72.1%
same,inhibition,[4]; [19],-44.8%
same,inhibition,[4]; [20],68.5%
same,inhibition,[5]; at 0.5 µM,-4.36% (inactive)
same,inhibition,"[5]; measured here: with BGB IC20, at 0.5 µM",2.11%
same,inhibition,"[5]; measured here: with BGB IC20, at 5 µM",19%
same,inhibition,"[5]; measured here: with cisplatin IC20, at 0.5 µM",-21.4%
same,inhibition,"[5]; measured here: with cisplatin IC20, at 5 µM",38.3%
same,inhibition,"[5]; single agent, at 5 µM",22.2%
same,inhibition,[6]; at 0.5 µM,-30.2% (inactive)
same,inhibition,"[6]; measured here: combination with BGB at IC20, at 0.5 µM",-44.3%
same,inhibition,"[6]; measured here: combination with cisplatin at IC20, at 0.5 µM",-19.3%
same,inhibition,[7]; at 0.5 µM,4.11% (inactive)
same,inhibition,"[7]; measured here: combo with BGB at IC20, at 0.5 µM",5.74%
same,inhibition,"[7]; measured here: combo with cisplatin at IC20, at 0.5 µM",11.7%
same,inhibition,[8]; at 0.5 µM,5.55% (inactive)
same,inhibition,"[8]; measured here: inhibition with BGB combination, at 0.05 µM",-30.6%
same,inhibition,"[8]; measured here: inhibition with cisplatin combination, at 0.05 µM",-3.57%
same,inhibition,[9]; at 0.5 µM,-13.4% (inactive)
same,inhibition,[9]; [19],-25.2%
same,inhibition,[9]; [20],54.7%
same,inhibition,[10]; at 0.5 µM,-7.93% (inactive)
same,inhibition,"[10]; measured here: BGB combination, at 0.5 µM",-9.46%
same,inhibition,"[10]; measured here: BGB combination, at 5 µM",10.2%
same,inhibition,"[10]; measured here: cisplatin combination, at 0.5 µM",-23.5%
same,inhibition,"[10]; measured here: cisplatin combination, at 5 µM",18.2%
same,inhibition,"[11]; BGB combination, concentration series, at 5 µM",37.8%
same,inhibition,[11]; at 0.5 µM,9.48% (inactive)
same,inhibition,"[11]; cisplatin combination, concentration series, at 5 µM",66.2%
same,inhibition,[12]; at 0.5 µM,31.1% (inactive)
same,inhibition,"[12]; measured here: combo with BGB IC20, at 0.5 µM",34.6%
same,inhibition,"[12]; measured here: combo with cisplatin IC20, at 0.5 µM",18.5%
same,inhibition,[13]; at 0.5 µM,-9.26% (inactive)
same,inhibition,"[13]; cisplatin combination, at 0.5 µM",-8.48%
same,inhibition,"[13]; cisplatin combination, at 5 µM",42.4%
same,inhibition,"[13]; measured here: BGB IC40 combination 0.05 uM, at 0.05 µM",-39.7%
same,inhibition,"[13]; single agent, at 5 µM",71.8%
same,inhibition,[14]; at 0.5 µM,-9.74% (inactive)
same,inhibition,"[14]; cisplatin combo, at 5 µM",41%
same,inhibition,"[14]; measured here: BGB IC40 combination, at 0.05 µM",12.2%
same,inhibition,[14]; [19],-9.58%
same,inhibition,"[14]; single agent, at 5 µM",36.3%
same,inhibition,[15]; at 0.5 µM,33.1% (inactive)
same,inhibition,[15]; [17],24.9%
same,inhibition,[15]; [18],36.2%
same,inhibition,"[15]; single agent, at 0.05 µM",0.931%
same,inhibition,"[15]; single agent, at 5 µM",46.6%
